PubChem BioAssay (NCI)
This is part of a sample that, as a whole, favours compounds with a hit. Of some 79,000 tested, about 15% had one in any assay. Cut-off read from the data, not from the text of the source: active = growth inhibition above about 70%; inactive = the rest.

Assays:
[1] = NCI Yeast Anticancer Drug Screen. Data for the rad50 strain (AID 155);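 note: 0% = growth of vehicle-only cultures of the same strain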; details: S. cerevisiae rad50 strain growth inhibition; at 50.0 µM; active compounds read high
Method in brief: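 Compounds were tested on a yeast strain with an engineered DNA damage repair alteration; the reported value is growth inhibition normalised to vehicle treatment.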

[2] = NCI Yeast Anticancer Drug Screen. Data for the mec2-1 strain (AID 157); details: S. cerevisiae mec2-1 strain, at 50.0 µM, active compounds read high
Method in brief: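 Yeast mec2-1 mutant treated with compound. Readout: growth inhibition vs vehicle controls.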

[3] = NCI Yeast Anticancer Drug Screen. Data for the sgs1 mgt1 strain (AID 161);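 note: 0% = growth of cultures given vehicle only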; details: S. cerevisiae sgs1 mgt1 strain, at 50.0 µM, active compounds read high
Method in brief: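 Read-out: growth inhibition vs vehicle controls. Cells: mutant yeast strain deficient in DNA damage repair.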

[4] = NCI Yeast Anticancer Drug Screen. Data for the cln2 rad14 strain (AID 165);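 note: 0% = growth equal to vehicle treated cultures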; details: S. cerevisiae cln2 rad14 strain, at 50.0 µM, active compounds read high
Method in brief: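 cln2 rad14 yeast strain; compound exposure; growth inhibition read vs vehicle controls.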

[5] = NCI Yeast Anticancer Drug Screen. Data for the bub3 strain (AID 167); details: S. cerevisiae bub3 mutant strain, at 50.0 µM, active compounds read high
Method in brief: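 Growth of a checkpoint-deficient yeast mutant is measured after compound exposure. Values represent inhibition relative to vehicle.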

[6] = NCI Yeast Anticancer Drug Screen. Data for the mlh1 rad18 strain (AID 175); details: S. cerevisiae mlh1 rad18 strain growth inhibition; at 50.0 µM; active compounds read high
Method in brief: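 Yeast w/ defined DNA-repair lesions; compound exposure; growth vs vehicle controls → % inhibition.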

Measured: growth inhibition

COc1ccc(/C=C/C(=O)CC(=O)/C=C/c2ccc(OC)cc2)cc1
inactive: [1] 23.1% | [2] 35% | [3] 7.65% | [4] 0.6% | [5] -2.75% | [6] 10.8%

COC(=O)NC(S(=O)(=O)O)S(=O)(=O)O
inactive: [1] 6.2% | [2] 11.6% | [3] 0.85% | [4] 2.65% | [5] 16.5% | [6] 1.7%

Cc1cccc(NC(=O)COc2c(C)cc(Cl)cc2Cl)c1
inactive: [1] 23.8% | [2] 15.5% | [3] 38.2% | [4] 0.45% | [5] 38% | [6] 14.8%

O=[N+]([O-])c1ccc(S(=O)(=O)N/N=C/c2ccco2)cc1
inactive: [1] 14.6% | [2] 5.95% | [3] 0.9% | [4] 9.75% | [5] 13.2% | [6] 23.9%

Cc1noc(NC2=CC(=O)C(=O)c3ccccc32)c1C
inactive: [1] 34.8% | [2] 8.45% | [3] 40.8% | [4] 8% | [5] 28.6% | [6] 42.7%

COc1cc(C2(C)SCCCS2)cc(OC)c1OC
inactive: [1] -10.9% | [2] -8.1% | [3] -4.05% | [4] 0.2% | [5] 25.8% | [6] -15.3%

O=C(Nc1ccccc1)C1CC2C=CC1C2 (stereo unspecified)
inactive: [1] 2.3% | [2] -4.3% | [3] 4% | [4] -3.9% | [5] -7.3% | [6] 1.55%

CCC/C=C(/C=N/Nc1ccc([N+](=O)[O-])cc1[N+](=O)[O-])CC
inactive: [1] 16.4% | [2] -10.7% | [3] -7.8% | [4] 32.6% | [5] 0.75% | [6] 4.05%

CN(C)C1=NC(NC2CCCCC2)(N(C)C)OC(N(C)C)=N1 (stereo unspecified)
inactive: [1] 1% | [2] -0.9% | [3] 3.2% | [4] 20.2% | [5] 1.9% | [6] 10.8%

CC(C)([NH-])C[NH-].O=C(O)CCO.[Pt+2]
inactive: [1] 27.8% | [2] -8.8% | [3] -2.8% | [4] 17.6% | [5] 8.65% | [6] 14.2%

O=C(O)Cc1cc(I)c(Oc2ccc(O)cc2)c(I)c1
inactive: [1] -5% | [2] -29.4% | [3] 6.05% | [4] 15.2% | [5] -9.5% | [6] 3.9%

CN(c1ccccc1Cl)S(=O)(=O)c1ccccc1[N+](=O)[O-]
inactive: [1] 5.15% | [2] -30.1% | [3] 31.2% | [4] -18% | [5] 38% | [6] 2.95%

Cc1cccc(C)c1NC(=O)Nc1ccc(C(=O)O)cc1
inactive: [1] -8.6% | [2] 31.7% | [3] 2.5% | [4] -15.8% | [5] 22.6% | [6] 11.4%

Nc1ccccc1NC1CCN(Cc2ccccc2)CC1
inactive: [1] 27.2% | [2] -3.35% | [3] 25.8% | [4] 33.5% | [5] 22.9% | [6] 19.1%

CSc1cccc(NC(=S)NN/C(=N/S(=O)(=O)c2ccccc2)N2CCCC2)c1
inactive: [1] 6.3% | [2] -17.6% | [3] -1.35% | [4] 2.3% | [5] -2.9% | [6] -1.2%

Cn1nnc(/N=C/c2ccccc2)n1
inactive: [1] 5.85% | [2] -8.1% | [3] -6.25% | [4] -19.1% | [5] 4.75% | [6] 11.4%

CN1C(=O)CC2(C)c3cc(O)ccc3N(C)C12 (stereo unspecified)
inactive: [1] 53.6% | [2] 30.1% | [3] 54.5% | [4] 64.3% | [5] 32.6% | [6] -81.7%

CCOC(=O)Cc1ccc(OC)c(OC)c1
inactive: [1] 3.45% | [2] -7.05% | [3] 3.9% | [4] -17.1% | [5] -2.8% | [6] 1.4%

CC[C@@H]1CN(C)[C@H]2Cc3c([nH]c4ccccc34)C(=O)C[C@H]1C2C(=O)OC (stereo partly specified)
inactive: [1] 13.5% | [2] -14.5% | [3] -19.6% | [4] -47.3% | [5] -26.2% | [6] 18.7%

NC(=S)NNCC(=O)CC(O)(C(F)(F)F)C(F)(F)Cl (stereo unspecified)
inactive: [1] -21.2% | [2] -6.95% | [3] -21.6% | [4] -21.9% | [5] 21.4% | [6] -0.65%

N=C(N)SCC(=O)c1ccc([N+](=O)[O-])cc1
inactive: [1] -6.65% | [2] 4.95% | [3] 1.35% | [4] -0.4% | [5] 3.85% | [6] 5.8%

COc1ccc(OC)c(C(=O)CCCCCCCCC(=O)c2cc(OC)ccc2OC)c1
inactive: [1] 27.2% | [2] 8% | [3] 3.85% | [4] 25.4% | [5] -3.95% | [6] 7.25%

CC1C2CC(C/C2=N/O)C1(C)C (stereo unspecified)
inactive: [1] 19.7% | [2] 19.1% | [3] 36.5% | [4] 29.1% | [5] 11.3% | [6] 21.6%

COc1ccc(NC(=O)CC(=O)n2nc(C)c(N=Nc3ccccc3C(=O)O)c2C)cc1
inactive: [1] 8.6% | [2] 10.6% | [3] -6.05% | [4] -42.5% | [5] -1.35% | [6] 15.3%

O=CNc1cccc2c(=O)[nH][nH]c(=O)c12
inactive: [1] -21.9% | [2] -46.8% | [3] -56.6% | [4] 18.1% | [5] -26.1% | [6] -39.1%

CC(C)C(=O)NCc1ccccc1Sc1ccccc1CNC(=O)C(C)C
inactive: [1] -13.8% | [2] 6.1% | [3] -18.5% | [4] -10% | [5] 1.4% | [6] -0.7%

COc1ccc(C2Cc3cc(OC)c(OC)cc3C(c3ccccc3)N2)cc1OC (stereo unspecified)
inactive: [1] 8.7% | [2] 18.7% | [3] 16.7% | [4] 12.5% | [5] -1.25% | [6] 30.5%

Nc1cc(Cl)c(N(CCO)C2=NCCN2)c(Cl)c1
inactive: [1] 3.8% | [2] -3.25% | [3] 3.05% | [4] -12.2% | [5] 1.3% | [6] -5.75%

CCCOCN1COCN=C1NC#N
inactive: [1] 28.8% | [2] 12.3% | [3] -4.7% | [4] -0.05% | [5] 5.65% | [6] 5.75%

O=C(Nc1ccc(Cl)cc1)Nc1nnc(-c2ccc(-c3nnc(NC(=O)Nc4ccc(Cl)cc4)o3)cc2)o1
inactive: [1] 28.4% | [2] 0.4% | [3] 26.4% | [4] -34.3% | [5] 18% | [6] 21.6%

Cc1ccc2cc(CCCC(=O)O)ccc2c1
inactive: [1] 43.4% | [2] 25.8% | [3] 38.7% | [4] 31.6% | [5] 40.9% | [6] 24.9%

CNC(=O)CNC(=O)C(Cc1ccc(NC(=O)CCCCC(C)=O)cc1)NC(=O)C(CCC(=O)OCc1ccccc1)NC(=O)OC(C)(C)C (stereo unspecified)
inactive: [1] -19.6% | [2] -23.6% | [3] -26.1% | [4] 0% | [5] -30.1% | [6] -17.1%

CCC(O)CNCc1ccnc2ccc(OC)cc12 (stereo unspecified)
inactive: [1] 3.3% | [2] 2.9% | [3] 0.45% | [4] -45.4% | [5] -4.1% | [6] -12.1%

c1ccc(Nc2ccc3ccccc3n2)cc1
inactive: [1] 40.6% | [2] 4.75% | [3] 40.5% | [4] 14% | [5] -1.8% | [6] 16.4%

NC(CC(=O)O)C(=O)OCc1cccc(N=Nc2ccccc2)c1 (stereo unspecified)
inactive: [1] 7.8% | [2] -8.35% | [3] -7.2% | [4] -3.2% | [5] -2.4% | [6] 4.3%

CN=Cc1c(O)ccc2ccccc12.[Cu+2]
inactive: [1] 15.3% | [2] 7.6% | [3] 1.7% | [4] 6.45% | [5] -32.9% | [6] 52.9%

COc1cc(C=O)cc(Br)c1O
inactive: [1] 13.3% | [2] -3.55% | [3] 34.1% | [4] -8.45% | [5] -19.7% | [6] 34.4%

CCCCCCCCCCCCCCCCn1cnc2c(=S)nc[nH]c21
inactive: [1] -22.1% | [2] -5.25% | [3] -19.1% | [4] -4.75% | [5] 0.5% | [6] -6.9%

Clc1cc2ncn(C3CCCO3)c2cc1Cl (stereo unspecified)
inactive: [1] 6.3% | [2] 5.1% | [3] 3% | [4] 5.95% | [5] 49% | [6] 11.8%

Nc1[nH]c(=S)[nH]c(=O)c1N=Cc1ccc2c(c1)OCO2
inactive: [1] 13.2% | [2] 10% | [3] 61.4% | [4] 12.7% | [5] 16.2% | [6] 9.7%

CCOC(=O)/C(=C/n1c(=S)[nH]c2ccc([N+](=O)[O-])cc21)C(=O)c1ccccc1
inactive: [1] -7.55% | [2] -44.8% | [3] -12.9% | [4] -1.35% | [5] -16.7% | [6] -4.65%
